Test results from the supplement of paper PMC4466140.

biological target: AgAbp1; experiment: SPOT peptide array binding signal intensity (averaged, normalized) (arbitrary units (background-subtracted, floor 0; scale differs between SH3 domains)); higher = stronger binding of the SH3 domain to the peptide
Description: (§1)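 GST-tagged SH3 domains from S. cerevisiae (Sc), A. gossypii (Ag), C. albicans (Ca) and S. pombe (Sp) were incubated at 10 ug/ml overnight at 4 C on cellulose SPOT membranes carrying 292 synthetic 15-mer peptides mined from the S. cerevisiae proteome (cysteines replaced by serines). Binding was detected with anti-GST antibody, HRP secondary and chemiluminescence, quantified with Genespotter, and reported as normalized spot intensities averaged over biological replicates.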

Binder	SPOT peptide array binding signal intensity
RRTRLRPPTPLSQLL	31.5
NLKKRPPTAPQRKIS	2190

biological target: AgBbc1; experiment: as above
Description: as §1

Binder	SPOT peptide array binding signal intensity
RRTRLRPPTPLSQLL	145
NLKKRPPTAPQRKIS	265

biological target: AgBem1-D1; experiment: as above
Description: as §1

Binder	SPOT peptide array binding signal intensity
RRTRLRPPTPLSQLL	113
NLKKRPPTAPQRKIS	28.5

biological target: AgBzz1-D1; experiment: as above
Description: as §1

Binder	SPOT peptide array binding signal intensity
RRTRLRPPTPLSQLL	80.8
NLKKRPPTAPQRKIS	277

biological target: AgBzz1-D2; experiment: as above
Description: as §1

Binder	SPOT peptide array binding signal intensity
RRTRLRPPTPLSQLL	45.5
NLKKRPPTAPQRKIS	199

biological target: AgCyk3; experiment: as above
Description: as §1

Binder	SPOT peptide array binding signal intensity
RRTRLRPPTPLSQLL	1.5
NLKKRPPTAPQRKIS	≤ 0

biological target: AgFus1; experiment: as above
Description: as §1

Binder	SPOT peptide array binding signal intensity
RRTRLRPPTPLSQLL	1120
NLKKRPPTAPQRKIS	110

biological target: AgHof1; experiment: as above
Description: as §1

Binder	SPOT peptide array binding signal intensity
RRTRLRPPTPLSQLL	123
NLKKRPPTAPQRKIS	60

biological target: AgHse1; experiment: as above
Description: as §1

Binder	SPOT peptide array binding signal intensity
RRTRLRPPTPLSQLL	866
NLKKRPPTAPQRKIS	1520

biological target: AgLsb1; experiment: as above
Description: as §1

Binder	SPOT peptide array binding signal intensity
RRTRLRPPTPLSQLL	154
NLKKRPPTAPQRKIS	2.25

biological target: AgLsb4; experiment: as above
Description: as §1

Binder	SPOT peptide array binding signal intensity
RRTRLRPPTPLSQLL	100
NLKKRPPTAPQRKIS	109

biological target: AgMyo5; experiment: as above
Description: as §1

Binder	SPOT peptide array binding signal intensity
RRTRLRPPTPLSQLL	1.75
NLKKRPPTAPQRKIS	≤ 0

biological target: AgNbp2; experiment: as above
Description: as §1

Binder	SPOT peptide array binding signal intensity
RRTRLRPPTPLSQLL	204
NLKKRPPTAPQRKIS	245

biological target: AgRvs167; experiment: as above
Description: as §1

Binder	SPOT peptide array binding signal intensity
RRTRLRPPTPLSQLL	15.2
NLKKRPPTAPQRKIS	13.5

biological target: AgSho1; experiment: as above
Description: as §1

Binder	SPOT peptide array binding signal intensity
RRTRLRPPTPLSQLL	64
NLKKRPPTAPQRKIS	33.5

biological target: AgSla1-D1-D2; experiment: as above
Description: as §1

Binder	SPOT peptide array binding signal intensity
RRTRLRPPTPLSQLL	93
NLKKRPPTAPQRKIS	370

biological target: AgSla1-D3; experiment: as above
Description: as §1

Binder	SPOT peptide array binding signal intensity
RRTRLRPPTPLSQLL	5
NLKKRPPTAPQRKIS	28.2

biological target: CaAbp1-D1; experiment: as above
Description: as §1

Binder	SPOT peptide array binding signal intensity
RRTRLRPPTPLSQLL	218
NLKKRPPTAPQRKIS	5270

biological target: CaAbp1-D2; experiment: as above
Description: as §1

Binder	SPOT peptide array binding signal intensity
RRTRLRPPTPLSQLL	133
NLKKRPPTAPQRKIS	6470

biological target: CaBbc1; experiment: as above
Description: as §1

Binder	SPOT peptide array binding signal intensity
RRTRLRPPTPLSQLL	333
NLKKRPPTAPQRKIS	646

biological target: CaBem1-D1; experiment: as above
Description: as §1

Binder	SPOT peptide array binding signal intensity
RRTRLRPPTPLSQLL	192
NLKKRPPTAPQRKIS	48.5

biological target: CaBzz1-D1; experiment: as above
Description: as §1

Binder	SPOT peptide array binding signal intensity
RRTRLRPPTPLSQLL	233
NLKKRPPTAPQRKIS	727

biological target: CaBzz1-D2; experiment: as above
Description: as §1

Binder	SPOT peptide array binding signal intensity
RRTRLRPPTPLSQLL	76.8
NLKKRPPTAPQRKIS	2010

biological target: CaCyk3; experiment: as above
Description: as §1

Binder	SPOT peptide array binding signal intensity
RRTRLRPPTPLSQLL	88.5
NLKKRPPTAPQRKIS	3

biological target: CaFus1; experiment: as above
Description: as §1

Binder	SPOT peptide array binding signal intensity
RRTRLRPPTPLSQLL	1050
NLKKRPPTAPQRKIS	254

biological target: CaHof1; experiment: as above
Description: as §1

Binder	SPOT peptide array binding signal intensity
RRTRLRPPTPLSQLL	7.63e-06
NLKKRPPTAPQRKIS	1

biological target: CaHse1; experiment: as above
Description: as §1

Binder	SPOT peptide array binding signal intensity
RRTRLRPPTPLSQLL	60.6
NLKKRPPTAPQRKIS	34.5

biological target: CaLsb1; experiment: as above
Description: as §1

Binder	SPOT peptide array binding signal intensity
RRTRLRPPTPLSQLL	0.5
NLKKRPPTAPQRKIS	≤ 0

biological target: CaLsb4; experiment: as above
Description: as §1

Binder	SPOT peptide array binding signal intensity
RRTRLRPPTPLSQLL	307
NLKKRPPTAPQRKIS	942

biological target: CaMyo5; experiment: as above
Description: as §1

Binder	SPOT peptide array binding signal intensity
RRTRLRPPTPLSQLL	4
NLKKRPPTAPQRKIS	4.5

biological target: CaNbp2; experiment: as above
Description: as §1

Binder	SPOT peptide array binding signal intensity
RRTRLRPPTPLSQLL	512
NLKKRPPTAPQRKIS	764

biological target: CaRvs167; experiment: as above
Description: as §1

Binder	SPOT peptide array binding signal intensity
RRTRLRPPTPLSQLL	40.8
NLKKRPPTAPQRKIS	32

biological target: CaRvs167-3; experiment: as above
Description: as §1

Binder	SPOT peptide array binding signal intensity
RRTRLRPPTPLSQLL	16.5
NLKKRPPTAPQRKIS	67.8

biological target: CaSho1; experiment: as above
Description: as §1

Binder	SPOT peptide array binding signal intensity
RRTRLRPPTPLSQLL	526
NLKKRPPTAPQRKIS	170

biological target: CaSla1-D1-D2; experiment: as above
Description: as §1

Binder	SPOT peptide array binding signal intensity
RRTRLRPPTPLSQLL	574
NLKKRPPTAPQRKIS	1470

biological target: CaSla1-D3; experiment: as above
Description: as §1

Binder	SPOT peptide array binding signal intensity
RRTRLRPPTPLSQLL	12.9
NLKKRPPTAPQRKIS	6.5

biological target: ScAbp1; experiment: as above
Description: as §1

Binder	SPOT peptide array binding signal intensity
RRTRLRPPTPLSQLL	70.5
NLKKRPPTAPQRKIS	2890

biological target: ScBbc1; experiment: as above
Description: as §1

Binder	SPOT peptide array binding signal intensity
RRTRLRPPTPLSQLL	61.6
NLKKRPPTAPQRKIS	56.8

biological target: ScBem1-D1; experiment: as above
Description: as §1

Binder	SPOT peptide array binding signal intensity
RRTRLRPPTPLSQLL	111
NLKKRPPTAPQRKIS	8

biological target: ScBzz1-D1; experiment: as above
Description: as §1

Binder	SPOT peptide array binding signal intensity
RRTRLRPPTPLSQLL	42
NLKKRPPTAPQRKIS	258

biological target: ScBzz1-D2; experiment: as above
Description: as §1

Binder	SPOT peptide array binding signal intensity
RRTRLRPPTPLSQLL	26.2
NLKKRPPTAPQRKIS	34

biological target: ScCyk3; experiment: as above
Description: as §1

Binder	SPOT peptide array binding signal intensity
RRTRLRPPTPLSQLL	83.8
NLKKRPPTAPQRKIS	13

biological target: ScFus1; experiment: as above
Description: as §1

Binder	SPOT peptide array binding signal intensity
RRTRLRPPTPLSQLL	722
NLKKRPPTAPQRKIS	80

biological target: ScHof1; experiment: as above
Description: as §1

Binder	SPOT peptide array binding signal intensity
RRTRLRPPTPLSQLL	4.5
NLKKRPPTAPQRKIS	2.75

biological target: ScHse1; experiment: as above
Description: as §1

Binder	SPOT peptide array binding signal intensity
RRTRLRPPTPLSQLL	1120
NLKKRPPTAPQRKIS	1640

biological target: ScLsb1; experiment: as above
Description: as §1

Binder	SPOT peptide array binding signal intensity
RRTRLRPPTPLSQLL	63
NLKKRPPTAPQRKIS	32.5

biological target: ScLsb2; experiment: as above
Description: as §1

Binder	SPOT peptide array binding signal intensity
RRTRLRPPTPLSQLL	5.5
NLKKRPPTAPQRKIS	3.5

biological target: ScLsb3; experiment: as above
Description: as §1

Binder	SPOT peptide array binding signal intensity
RRTRLRPPTPLSQLL	1130
NLKKRPPTAPQRKIS	2500

biological target: ScLsb4; experiment: as above
Description: as §1

Binder	SPOT peptide array binding signal intensity
RRTRLRPPTPLSQLL	37.8
NLKKRPPTAPQRKIS	100

biological target: ScMyo3; experiment: as above
Description: as §1

Binder	SPOT peptide array binding signal intensity
RRTRLRPPTPLSQLL	≤ 0
NLKKRPPTAPQRKIS	9.5

biological target: ScMyo5; experiment: as above
Description: as §1

Binder	SPOT peptide array binding signal intensity
RRTRLRPPTPLSQLL	4.12
NLKKRPPTAPQRKIS	6.5

biological target: ScNbp2; experiment: as above
Description: as §1

Binder	SPOT peptide array binding signal intensity
RRTRLRPPTPLSQLL	727
NLKKRPPTAPQRKIS	578

biological target: ScPex13; experiment: as above
Description: as §1

Binder	SPOT peptide array binding signal intensity
RRTRLRPPTPLSQLL	16.2
NLKKRPPTAPQRKIS	1.75

biological target: ScRvs167; experiment: as above
Description: as §1

Binder	SPOT peptide array binding signal intensity
RRTRLRPPTPLSQLL	148
NLKKRPPTAPQRKIS	708

biological target: ScSho1; experiment: as above
Description: as §1

Binder	SPOT peptide array binding signal intensity
RRTRLRPPTPLSQLL	1180
NLKKRPPTAPQRKIS	367

biological target: ScSla1-D1-D2; experiment: as above
Description: as §1

Binder	SPOT peptide array binding signal intensity
RRTRLRPPTPLSQLL	2070
NLKKRPPTAPQRKIS	1690

biological target: ScSla1-D3; experiment: as above
Description: as §1

Binder	SPOT peptide array binding signal intensity
RRTRLRPPTPLSQLL	3.38
NLKKRPPTAPQRKIS	8.25

biological target: SpAbp1-D1; experiment: as above
Description: as §1

Binder	SPOT peptide array binding signal intensity
RRTRLRPPTPLSQLL	20.5
NLKKRPPTAPQRKIS	2030

biological target: SpBbc1; experiment: as above
Description: as §1

Binder	SPOT peptide array binding signal intensity
RRTRLRPPTPLSQLL	14.8
NLKKRPPTAPQRKIS	11

biological target: SpBzz1-D1; experiment: as above
Description: as §1

Binder	SPOT peptide array binding signal intensity
RRTRLRPPTPLSQLL	486
NLKKRPPTAPQRKIS	641

biological target: SpBzz1-D2; experiment: as above
Description: as §1

Binder	SPOT peptide array binding signal intensity
NLKKRPPTAPQRKIS	8.5

biological target: SpCyk3; experiment: as above
Description: as §1

Binder	SPOT peptide array binding signal intensity
NLKKRPPTAPQRKIS	≤ 0

biological target: SpHof1; experiment: as above
Description: as §1

Binder	SPOT peptide array binding signal intensity
NLKKRPPTAPQRKIS	192

biological target: SpHof1-2; experiment: as above
Description: as §1

Binder	SPOT peptide array binding signal intensity
NLKKRPPTAPQRKIS	12.8

biological target: SpHof1-3; experiment: as above
Description: as §1

Binder	SPOT peptide array binding signal intensity
NLKKRPPTAPQRKIS	77.2

biological target: SpHse1; experiment: as above
Description: as §1

Binder	SPOT peptide array binding signal intensity
NLKKRPPTAPQRKIS	1160

biological target: SpLsb1; experiment: as above
Description: as §1

Binder	SPOT peptide array binding signal intensity
NLKKRPPTAPQRKIS	9

biological target: SpLsb4; experiment: as above
Description: as §1

Binder	SPOT peptide array binding signal intensity
NLKKRPPTAPQRKIS	2350

biological target: SpMyo1; experiment: as above
Description: as §1

Binder	SPOT peptide array binding signal intensity
NLKKRPPTAPQRKIS	10.2

biological target: SpNbp2; experiment: as above
Description: as §1

Binder	SPOT peptide array binding signal intensity
NLKKRPPTAPQRKIS	303

biological target: SpPex13; experiment: as above
Description: as §1

Binder	SPOT peptide array binding signal intensity
NLKKRPPTAPQRKIS	6

biological target: SpRvs167; experiment: as above
Description: as §1

Binder	SPOT peptide array binding signal intensity
NLKKRPPTAPQRKIS	539

biological target: SpSla1-D1-D2; experiment: as above
Description: as §1

Binder	SPOT peptide array binding signal intensity
NLKKRPPTAPQRKIS	13

biological target: SpSla1-D3; experiment: as above
Description: as §1

Binder	SPOT peptide array binding signal intensity
NLKKRPPTAPQRKIS	6
